# From PubChem BioAssay (EPA / NIEHS)
# Calls of active or inactive are those of the source. How the source made its calls: active means hit-call score of the fitted dose curve at least 0.9, where 1 is the maximum; inactive means score below 0.9.
# Test: CEETOX_H295R_MTT_cell_viability: Viability Assessment in the CeeTox HT-H295R MTT Assay (AID 2283718);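 on AC50: curve fitted both ways so AC50 may mark viability loss or gain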
# Procedure: CEETOX_H295R is a cell-based, multiplexed-readout assay that uses H295R, a human adrenal gland cell line, with measurements taken at 48 hours after chemical dosing in a 96-well plate.CEETOX_H295R_MTT_cell_viability is one of 23 assay component(s) measured or calculated from the CEETOX_H295R assay. It is designed to make measurements of cell number, a form of viability reporter, as detected with […] signals by MTT cytotoxicity assay technology.The assay component endpoint CEETOX_H295R_MTT_cell_viability was analyzed with bidirectional fitting relation to DMSO as the negative control and baseline of activity. Using a type of viability reporter in the MTT cytotoxicity assay, gain or loss-of-signal activity can be used to monitor cellular processes to understand changes in proliferation. To generalize the intended target to other relatable targets, this assay endpoint is annotated to cell cycle, where the subfamily is proliferation.
# Cell culture and media preparation procedures were conducted in accordance with OECD Test No. 456 guidelines, with minor modifications. H295R cells (ATCC CRL-2128) were expanded for 5 passages and frozen in batches in liquid nitrogen. Prior to the steroidogenesis assay, H295R cells were thawed and passed at least 4 times. The maximum passage was 10. Cells were maintained in a 1:1 mixture of DMEM/F12 supplemented with 5ml/L ITS+ Premix (BD Bioscience) and 12.5 ml/L Nu-Serum (BD Bioscience). After seeding cells into 96-well plates at 50-60% confluency, cells were allowed to adhere overnight. Prior to chemical testing, culture medium was replaced with 175 uL medium containing 10 uM forskolin to stimulate steroidogenesis for 48 hours. Following prestimulation, forskolin medium was replaced with medium containing test chemical solubilized in DMSO (ensuring a final concentration of 0.1% DMSO). Test chemicals were incubated for 48 hours, then the medium was removed and split into 2 vials containing approximately 75uL each, and stored at -80 C prior to hormone analysis. For steroid quantification, media samples were shipped to OpAns, LLC (Durham, NC) on dry ice, and samples were thawed to room temperature prior to liquid-liquid extraction. Steroid hormones were extracted from media samples using methyl tertbutyl ether (MTBE). An extra derivatization with dansyl chloride was included for estrogen (estrone and estradiol) detection only. Steroid hormones were separated by HPLC, eluted using a reverse phase C18 gradient with electrospray positive ionization, followed by quantification by tandem mass spectrometry (MS/MS). Data were acquired on a MassHunter Workstation Acquisition version B03.01 (Agilent Technologies, Inc.) and processed using MassHunter Quantitative Analysis for QQQ. Accuracy was determined for each hormone analyte from 3 standards to determine upper and lower limits of quantification (ULOQ and LLOQ, respectively) using a 7-point standard curve. Precision and accuracy of the extraction and quantification methods were calculated as the percent relative standard deviation (%RSD) of the spiked standards and percent spiked standard recovered, respectively. The goal was to achieve 100% accuracy (i.e., recover all spiked-in standard at quantification with minimal loss during run time) and good precision (i.e., have %RSD <15% to ensure reproducibility). Test medium was removed following chemical exposure, and cell viability was evaluated in the same wells by MTT. MTT procedures were as follows: after removal of test medium, 500 uL of 0.5 mg/ml of 3-[4,5-dimethylthiazol-2-y]2,5-diphenyltetrazoliumbromide solution was added to the cells. Following a 4-hour incubation at 37 C and 5% CO2 to allow formazan-crystal formation, the MTT solution was removed and blue formazan salt crystals were solubilized using 500uL anhydrous isopropanol with shaking for 20 minutes. Absorbance was read at 570 and 650nm using a Packard Fusion microplate reader. […]
SMILES,outcome,AC50
COc1ccc(C(=O)c2ccccc2)c(O)c1,inactive,
CC(C)c1ccc(O)c(C(C)C)c1,inactive,
O=C(OCc1ccccc1)c1ccc(O)cc1,,10.6 µM (active)
CN(C)c1ccc2nc3ccc(=[N+](C)C)cc-3sc2c1,inactive,
C=C[C@@]1(C)CC(=O)[C@]2(O)[C@@]3(C)[C@@H](O)CCC(C)(C)[C@@H]3[C@H](O)[C@H](OC(C)=O)[C@@]2(C)O1,inactive,
N#Cc1ccc(C(c2ccc(C#N)cc2)n2cncn2)cc1,inactive,
CCOC(=O)C1=NN(c2ccc(Cl)cc2Cl)C(C)(C(=O)OCC)C1 (configuration not stated),inactive,
CC(C)(c1ccccc1)c1ccc(Nc2ccc(C(C)(C)c3ccccc3)cc2)cc1,,86 µM (active)
COc1ccc(C(=O)/C(Br)=C\C(=O)O)cc1,,76.4 µM (active)
CCCC=C(C=O)CC,inactive,
C=CC(=O)OCCCCCCOC(=O)C=C,inactive,
O=C(O)c1cc(O)c2ccccc2c1O,inactive,
CC(C)(C)NC(=O)[C@H]1CC[C@H]2[C@@H]3CC[C@H]4NC(=O)C=C[C@]4(C)[C@H]3CC[C@]12C,inactive,
CCN1CN(CC)CN(CC)C1,,0.396 µM (active)
N#Cc1ccc(C2CCCc3cncn32)cc1 (configuration not stated),inactive,
COc1ccc(-c2coc3cc(O)cc(O)c3c2=O)cc1,inactive,
CCCCC1C(=O)N(c2ccccc2)N(c2ccccc2)C1=O,inactive,
